Measurements: PubChem BioAssay (NCATS)
Results filed as inconclusive are left out. Unmarked numbers belong to inactive results. Activity calls are given as the source filed them. Calls follow the shape of the dose curve; as a rule, active = well fitted inhibition curve with a large enough effect; inconclusive = small, poorly fitted or top-dose-only effect; inactive = no such curve, though single readings can be large or run the other way.

What follows are molecules tested on Zika virus NS2B-NS3 protease (unlinked complex) (assay: Primary screen GU Rhodamine qHTS for Zika virus inhibitors: Unlinked NS2B-NS3 protease assay (AID 1347159; also: nearly all actives have a fitted effect of over 60% in size)). Details: Recombinant ZIKV NS2B-NS3 protease, Rhodamine110 substrate fluorescence; series mostly up to 107 µM; activity change, negative = inhibition: at the top concentration.
Source text: Avindra Nath, Ph.D., National Institute of Neurological Disorders and Stroke (NINDS), Bethesda, MD
Radhakrishnan Padmanabhan, Ph.D., Georgetown University (GU), Washington D.C.
Zika Virus causes congenital defects, including microcephaly and is associated with Guillain-Barre syndrome, eningoencephalitis and myelitis in infected adult. […] Using a target-based approach, we hope to establish a screening paradigm to uncover novel, cell-active NS2B-NS3 protease (Zika Virus) specific inhibitors from NCATS' collection of small molecules using qHTS.
Four assay panel was created to identify potential Zika Virus inhibitors. Namely, (1) GU unlinked NS2B-NS3 AMC tagged protease qHTS, (2) GU unlinked NS2B-NS3 Rhodamine tagged protease qHTS, (3) NINDS linked NS2B-NS3 AMC tagged protease qHTS, (4) NINDS linked NS2B-NS3 Rhodamine tagged protease qHTS. Active compounds were re-acquired and re-screened to confirm inhibition. Inhibitors were further screened against various confirmatory and counterscreens in dose response format.
Early Translation Branch (ETB)
National Center for Advancing Translational Sciences (NCATS), Rockville, MD
National Institute of Health (NIH), Bethesda, Maryland
Padmanabhan lab provided the NS2B hydrophilic domain and NS3 protease domain in a noncovalent complex used for the unlinked assay. Control compound aprotinin is obtained from Thermo Scientific (#78432; Waltham, Massachusetts). Rhodamine110 substrate ([N-Cbz]-Nle-Lys-Arg-Arg-Rhod110-Arg-Arg-Lys-Nle-[N-Cbz]) was purchased from either Genscript or Bachem.
1536-well Protease (Rhodamine110 Substrate) Assay:
Briefly, 3 microL of enzyme (25 nM final concentration), in assay buffer (10 mM Tris-HCl pH 8.0 with 0.01% Tween 20) were dispensed into a 1,536-well solid-bottom black plate (Greiner Bio One, Monroe, NC). Twenty-three nL of compounds (final concentration range 7.28 nM to 114 microM) or control Aprotinin (final concentration range 3.47 nM to 114 microM) were transferred via Wako Pin-tool (Wako Automation, Richmond, VA). Samples were incubated (room temperature, protected from light) for 15 minutes followed by a 1 microL Rhodamine110 substrate addition (1.5 microM final concentration). Plates were then immediately read on a ViewLux High-throughput CCD imager (PerkinElmer, Waltham, MA) equipped with FITC fluorescence optics (480(20) nm excitation, 540(25) nm emission), then incubated (room temperature, protected from light) for 15 minutes (~15% conversion). The change in fluorescence intensity over the 15-minute reaction period was normalized against no-inhibitor and no-enzyme controls and the resulting percent inhibition data were fitted to a 4-parameter Hill equation. Aprotinin was used as intraplate control.
% is scaled to controls: 0 for no effect and ±100 for the full control effect; potency is read from the fitted curve at half-maximal effect.

SMILES	Potency	activity change, negative = inhibition
CC(C)c1ccc(NC(=O)C(c2ccccc2)N(C)C(=O)Cc2c[nH]c3ccccc23)cc1 (stereo not given)	79.4 µM (active)	–
O=C(Nc1ncc(SCCN2CCCC2)s1)C1(c2ccc(S(=O)(=O)C3CC3)cc2)CC1C1CCCCC1 (stereo not given)	–	51.5%
C/C=C/C[C@@H](C)[C@@H](O)[C@H]1C(=O)N[C@@H](CC)C(=O)N(C)CC(=O)N(C)[C@@H](CC(C)C)C(=O)N[C@@H](C(C)C)C(=O)N(C)[C@@H](CC(C)C)C(=O)N[C@@H](C)C(=O)N[C@H](C)C(=O)N(C)[C@@H](CC(C)C)C(=O)N(C)[C@@H](CC(C)C)C(=O)N(C)[C@H](C(C)C)C(=O)N1C	–	10.7% [at 57.1 µM]
CO[C@@H]1[C@@H](O[C@H]2O[C@@H](C)[C@H](O[C@@H]3C[C@](C)(O)[C@H](O)[C@@H](C)O3)[C@@H](N(C)C)[C@@H]2O)[C@@H](CC=O)C[C@@H](C)[C@@H](O[C@H]2CC[C@H](N(C)C)[C@H](C)O2)/C=C/C=C/C[C@@H](C)OC(=O)C[C@H]1O	–	-9.9%
Cc1cc(N=Nc2ccc(S(=O)(=O)Nc3ccccn3)cc2)c(N)cc1O	–	0%
C=CC(=O)N1CCN(C(=O)c2cc(-c3cc(Cl)ccc3Cl)c(Cl)cc2OC)CC1	–	-13.7%
COc1cc(-c2cc(-c3cccc(O)c3)cnc2N)cc(OC)c1OC	–	12.1%
CCS(=O)(=O)N(Cc1cccnc1)c1cccc(-c2ccc(C#N)cc2)c1	–	19.6%
CC1=CC(=O)[C@@]2(C(C)C)C[C@@H]12	2.51 µM (active)	–
OC(CNCCc1c[nH]c2ccccc12)Cn1c2ccccc2c2ccccc21 (stereo not given)	–	359%
C=C1[C@@H](C)[C@H]2[C@H](Cc3c[nH]c4ccccc34)NC(=O)[C@]23C(=O)/C=C/C(=O)[C@H](O)/C(C)=C\[C@@H](C)C/C=C/[C@H]3[C@@H]1O	–	-3.08% [at 57.1 µM]
Clc1ccccc1CNCC1CCC(CNCc2ccccc2Cl)CC1 (stereo not given)	–	80.7%
FC(F)(F)c1ccc(CNc2ccc(Cc3c[nH]c4ncccc34)cn2)cc1	–	-8.17%
CN(C)C(=O)c1cc2cnc(Nc3ccc(N4CCNCC4)cn3)nc2n1C1CCCC1	–	8.82%
COc1cccc(NC[C@@H](O)Cn2c3ccc(Br)cc3c3cc(Br)ccc32)c1	44.7 µM (active)	–
COc1ccc2c3ccnc4ccc(=O)n(c2c1)c43	–	2.63%
CCN1CCN(Cc2ccc(-c3cc4c(NC(C)c5ccccc5)ncnc4[nH]3)cc2)CC1 (stereo not given)	–	81.6%
N#Cc1c[nH]c2c(C(=O)N3CCN(CCc4ccc(F)cc4)CC3)cccc12	–	53.7%
COc1cc2nc(-c3cc(F)ccc3O)nc(N[C@@H]3CNC[C@H]3C(C)(C)O)c2cc1OC	–	199%
CCN(CC)Cc1cccc(/C=C/c2nc3ccc(F)cc3c(=O)n2-c2ccccc2Cl)n1	–	14.4%

SMILES	Potency	activity change, negative = inhibition
Fc1ccc(C2CCNC[C@H]2COc2ccc3c(c2)OCO3)cc1 (stereo not given in full)	–	103%
O=S(=O)(c1cccc2ccccc12)n1ccc2ccc(N3CCN4CCCC4C3)cc21 (stereo not given)	–	140%
CN(CCCNC(=O)c1ccc2nc3c(c(Cl)c2c1)CCCC3)Cc1ccccc1	–	46.2%
CC[C@H](CO)Nc1nc(Nc2cccc(-c3ccccn3)c2)c2ncn(C(C)C)c2n1	–	70.5%
CC(C)CCC[C@@H](C)[C@H]1CC[C@H]2[C@@H]3CC=C4C[C@@H](OC(=O)NCCN(C)C)CC[C@]4(C)[C@H]3CC[C@]12C	–	442%
CC[C@H]1OC(=O)[C@H](C)[C@@H](O[C@H]2C[C@@](C)(OC)[C@@H](O)[C@H](C)O2)[C@H](C)[C@@H](O[C@@H]2O[C@H](C)C[C@H](N(C)C)[C@H]2O)[C@](C)(O)C[C@@H](C)/C(=N/OCOCCOC)[C@H](C)[C@@H](O)[C@]1(C)O	–	0%
CCC[C@@H](NC(=O)N1C(=O)C(CC)(CC)[C@@H]1Oc1ccc(C(=O)N2CCN(C)CC2)cc1)c1ccc2c(c1)OCO2	–	11.5%
C=C1C(=O)O[C@@H]2[C@H]1[C@H](O)C[C@]1(C)[C@@H](O)CC=C(C)[C@@H]21	–	0.16%
CCCCn1c(-c2ccccc2)nc(-c2ccccc2)c1CN(Cc1ccc2c(c1)OCO2)Cc1ccc2c(c1)OCO2	–	-16%
Cc1ccc(C2(COC(=O)C(C)C)CO2)c(OC(=O)C(C)C)c1 (stereo not given)	–	25.9%
Cc1cc(CN)cc(C)c1NC(=O)c1ccc(-c2cc(Cl)ccc2Cl)o1	–	162%
O=C(C1=CCN2c3c(cccc31)OC[C@H]2CN1CCOCC1)c1cccc2ccccc12	–	45.9%
CC1(C)CC23[C@@H]4CC(=O)[C@@H]2COC(=O)[C@@H]3CC[C@H]41	–	-3.63%
COc1c(N2CC3CCCNC3C2)c(F)cc2c(=O)c(C(=O)O)cn(C3CC3)c12 (stereo not given)	–	10.3%
COc1ccc(-c2cc(C(O)C3CCCCN3)c3ccccc3n2)cc1 (stereo not given)	–	14.1%
Cc1cc2nc(NCCCO)n(CC(=O)c3cc(C(C)(C)C)c(O)c(C(C)(C)C)c3)c2cc1C	–	0%
N#Cc1ccc2c(c1)CCN(CCC1CCC(NC(=O)c3ccnc4ccccc34)CC1)C2 (stereo not given)	–	84%
OCC(CO)(CO)NCC(O)Cn1c2ccc(Cl)cc2c2cc(Cl)ccc21 (stereo not given)	–	0%
C[C@@H]1CCNC(=O)c2cc3ccc(C(=O)Nc4nc5ccccc5n4CCCN(C)C)cc3n21	–	34.1%
COc1ccccc1-c1cc(Nc2cccc(CS(N)(=O)=O)c2)ncn1	–	7.55%
